The values below come from PubChem BioAssay (EPA / NIEHS).

A short description of assay [1]: ATG_CRE_CIS: Attagene CIS-FACTORIAL HepG2 Assay for human cAMP Responsive Element (CRE) binding protein 3 (AID 2282926). The conditions noted are these: HepG2 CRE cis-reporter, Attagene multiplexed mRNA; actives raise or lower the signal. Put shortly: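 Assay format: transient reporter transfection of HepG2, 24 h treatment, total RNA isolation with DNase I step. Reporter abundance read by fluorescence after PCR and capillary separation; DMSO-normalised gain or loss fitting.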

The target of assay [2] is CCAAT/enhancer-binding protein beta (Homo sapiens) (UniProt P17676). Put plainly: ATG_C_EBP_CIS: Attagene CIS-FACTORIAL HepG2 Assay for human CCAAT/Enhancer Binding Protein (C/EBP) beta (AID 2282927). The conditions noted are these: HepG2 Attagene cis-factorial transcription factor reporter; actives raise or lower the signal. Put shortly: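 HepG2 transiently transfected with multiplexed reporter units under cis-regulatory promoters reporting endogenous C/EBPb activity. After 24 h exposure, reporter mRNA assayed by RT-PCR, fluorescent labelling, HpaI digestion and capillary electrophoresis; bidirectional fitting versus DMSO.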
CCAAT/enhancer-binding protein beta (Homo sapiens), sequence (P17676 whole entry, looked up): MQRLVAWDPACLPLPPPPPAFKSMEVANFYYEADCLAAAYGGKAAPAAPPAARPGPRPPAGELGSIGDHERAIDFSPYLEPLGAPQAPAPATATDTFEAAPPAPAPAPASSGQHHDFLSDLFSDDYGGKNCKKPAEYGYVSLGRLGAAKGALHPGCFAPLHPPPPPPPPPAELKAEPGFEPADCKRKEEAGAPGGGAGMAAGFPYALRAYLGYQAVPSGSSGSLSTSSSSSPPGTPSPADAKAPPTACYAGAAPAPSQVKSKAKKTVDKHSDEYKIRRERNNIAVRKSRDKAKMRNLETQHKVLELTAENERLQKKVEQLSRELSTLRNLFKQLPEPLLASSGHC

A short description of assay [3]: ATG_CMV_CIS: Attagene CIS-FACTORIAL HepG2 Assay for human CMV (Internal Marker) (AID 2282928).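 Also: endpoint acts as a background internal control marker rather than a target.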 The conditions noted are these: HepG2 CMV promoter reporter, transcription factor profiling; actives raise or lower the signal. Put shortly:
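24 h chemical treatment, HepG2 with transient multi-reporter transfection; RNA → oligo(dT) RT → PCR → 6-FAM extension → HpaI digest → CE fluorescence. Bidirectional fit, DMSO negative control.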

Assay [4] can be described thus: ATG_DR4_LXR_CIS: Attagene CIS-FACTORIAL HepG2 Assay for human Liver X Receptor (LXR), DR4 submotif (AID 2282929). The conditions noted are these: HepG2 Attagene DR4 cis-reporter, mRNA transcription; actives raise or lower the signal. Put shortly: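 DR4 cis-reporter in HepG2, 24 h exposure. Detection: RT-PCR, 6-FAM labelling, CE fragment analysis. Endpoint fitted bidirectionally, DMSO = baseline.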

The target in assay [5] is Aryl hydrocarbon receptor (Homo sapiens) (UniProt P35869). Put plainly: ATG_Ahr_CIS: Attagene CIS-FACTORIAL HepG2 Assay for human Aryl Hydrocarbon Receptor (Ahr) (AID 2282930). The conditions noted are these: HepG2 AhR cis-factorial reporter transcription; actives raise or lower the signal. An outline of the steps: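 HepG2 cells transiently transfected with cis-element-driven multiplexed reporter units; endogenous AhR activity read as reporter mRNA 24 h after dosing, via RT-PCR, 6-FAM labelling, HpaI digestion and capillary electrophoresis. Bidirectional fit relative to DMSO.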
Aryl hydrocarbon receptor (Homo sapiens), sequence (P35869 whole entry, looked up): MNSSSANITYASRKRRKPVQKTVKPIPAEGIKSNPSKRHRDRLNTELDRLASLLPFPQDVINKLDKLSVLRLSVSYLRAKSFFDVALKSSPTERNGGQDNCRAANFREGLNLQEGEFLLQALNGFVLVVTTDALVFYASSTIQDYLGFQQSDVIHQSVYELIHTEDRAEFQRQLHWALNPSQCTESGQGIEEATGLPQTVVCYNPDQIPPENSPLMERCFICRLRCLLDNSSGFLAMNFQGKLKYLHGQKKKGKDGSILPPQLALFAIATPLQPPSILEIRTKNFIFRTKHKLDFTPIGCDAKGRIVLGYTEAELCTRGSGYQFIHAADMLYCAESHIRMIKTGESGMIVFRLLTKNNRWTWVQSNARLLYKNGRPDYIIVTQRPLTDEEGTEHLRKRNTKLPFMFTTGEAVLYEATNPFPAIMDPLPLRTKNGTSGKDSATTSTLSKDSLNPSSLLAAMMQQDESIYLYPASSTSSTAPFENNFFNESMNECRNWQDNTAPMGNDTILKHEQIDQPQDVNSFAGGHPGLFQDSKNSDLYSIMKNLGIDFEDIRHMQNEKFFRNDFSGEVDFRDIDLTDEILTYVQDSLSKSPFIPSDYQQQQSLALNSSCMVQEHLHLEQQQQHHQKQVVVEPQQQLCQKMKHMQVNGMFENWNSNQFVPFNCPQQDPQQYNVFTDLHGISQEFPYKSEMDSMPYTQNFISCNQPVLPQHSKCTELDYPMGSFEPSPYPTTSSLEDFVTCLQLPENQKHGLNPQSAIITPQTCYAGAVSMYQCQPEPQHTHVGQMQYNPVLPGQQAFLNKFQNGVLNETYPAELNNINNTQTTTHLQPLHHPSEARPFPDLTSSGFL

A short description of assay [6]: ATG_AP_1_CIS: Attagene CIS-FACTORIAL HepG2 Assay for human Activator Protein 1 (AP-1) (AID 2282931). The conditions noted are these: HepG2 Attagene cis-factorial AP-1 reporter mRNA; actives raise or lower the signal. An outline of the steps: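 Cis-regulated reporter units transiently expressed in HepG2 report endogenous transcription-factor activity. Signal: reporter mRNA at 24 h, via RT-PCR and fluorescent capillary electrophoresis. Endpoint derived by bidirectional fitting, DMSO as negative control.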

The nature of assay [7]: ATG_AP_2_CIS: Attagene CIS-FACTORIAL HepG2 Assay for human Activator Protein 2 (AP-2) (AID 2282932). The conditions noted are these: HepG2 AP-2 cis-reporter, Attagene transcription factor profiling; actives raise or lower the signal. Put shortly: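 Liver-derived HepG2 line, cis-reporter system measuring endogenous factors; 24 h dosing; reporter mRNA detected by fluorescent RT-PCR and capillary electrophoresis.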

Assay [8] in a line: ATG_BRE_CIS: Attagene CIS-FACTORIAL HepG2 Assay for human Bone Morphogenetic Protein (BMP) Response Element (BRE) (AID 2282933). The conditions noted are these: HepG2 BMP response element reporter, Attagene transcription factor profiling; actives raise or lower the signal. An outline of the steps:
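Transient MRTU transfection of human HepG2 liver cells; 24 h compound treatment; total RNA isolated, reverse-transcribed, PCR-amplified, 6-FAM labelled, HpaI-cut, capillary electrophoresis. DMSO = negative control/baseline, bidirectional fit.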

Assay [9] concerns the target Retinoic acid receptor alpha (Homo sapiens) (UniProt P10276). The assay can be described thus: ATG_DR5_RAR_CIS: Attagene CIS-FACTORIAL HepG2 Assay for human Retinoic Acid Receptor Alpha (RARE), DR5 submotif (AID 2282934). The conditions noted are these: HepG2 Attagene cis-factorial RARE DR5 reporter, mRNA; actives raise or lower the signal. Put shortly: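 HepG2 cells transiently transfected with multiplexed reporter units; DR5 cis-element drives reporter through endogenous transcription factors. After 24 h dosing, reporter mRNA quantified by RT-PCR, fluorescent labeling, HpaI digestion and capillary electrophoresis; bidirectional fitting versus DMSO.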

The target in assay [10] is Transcription factor E2F1 (Homo sapiens) (UniProt Q01094). The assay can be described thus: ATG_E2F_CIS: Attagene CIS-FACTORIAL HepG2 Assay for human E2F Transcription Factor 1 (AID 2282935). The conditions noted are these: HepG2 Attagene cis-reporter, E2F reporter RNA transcripts; actives raise or lower the signal. Put shortly: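 Liver-derived HepG2 cells expressing transfected promoter-driven reporter units received test chemical for 24 hours. Signal gains or losses were fitted bidirectionally against DMSO.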
Transcription factor E2F1 (Homo sapiens), sequence (Q01094 whole entry, looked up): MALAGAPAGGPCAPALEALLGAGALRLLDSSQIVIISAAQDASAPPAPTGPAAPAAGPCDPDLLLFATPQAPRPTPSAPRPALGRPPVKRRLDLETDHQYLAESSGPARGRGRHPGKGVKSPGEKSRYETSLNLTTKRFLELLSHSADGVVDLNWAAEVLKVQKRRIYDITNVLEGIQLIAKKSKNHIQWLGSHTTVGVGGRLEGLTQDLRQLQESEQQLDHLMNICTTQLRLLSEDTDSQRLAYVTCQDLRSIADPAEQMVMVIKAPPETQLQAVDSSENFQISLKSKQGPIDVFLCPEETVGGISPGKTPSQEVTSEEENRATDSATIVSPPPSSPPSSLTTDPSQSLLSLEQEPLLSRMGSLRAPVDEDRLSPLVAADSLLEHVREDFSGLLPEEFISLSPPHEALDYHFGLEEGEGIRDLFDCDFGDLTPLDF

A short description of assay [11]: ATG_E_Box_CIS: Attagene CIS-FACTORIAL HepG2 Assay for human Enhancer Box (E-box) (AID 2282936). The conditions noted are these: HepG2 E-box cis-reporter transcription, actives raise or lower the signal. Put shortly:
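In this cell-based setup, HepG2 cells bearing transfected promoter-driven reporter units were exposed to chemicals for 24 h; reporter transcripts were amplified, 6-FAM-labelled, cut with HpaI and sized by capillary electrophoresis.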

Assay [12] in a line: ATG_M_61_CIS: Attagene CIS-FACTORIAL HepG2 Assay for M61 Transcription Factor (Internal Marker) (AID 2282937). The conditions noted are these: HepG2 Attagene CIS-FACTORIAL M61 internal marker reporter; actives raise or lower the signal. An outline of the steps:
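Background-control endpoint: HepG2 cells with cis-regulated reporter constructs, 24 h exposure, reporter mRNA detected via fluorescent primer extension and capillary electrophoresis; values from bidirectional fitting with DMSO baseline.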

A short description of assay [13]: ATG_EGR_CIS: Attagene CIS-FACTORIAL HepG2 Assay for human Early Growth Response 1 (EGR1) (AID 2282938). The conditions noted are these: HepG2 Attagene CIS-FACTORIAL EGR reporter mRNA; actives raise or lower the signal. An outline of the steps:
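Endpoint derived by bidirectional fitting versus DMSO vehicle. Method: cis-promoter reporter units transfected into HepG2, 24 h dosing, RNA isolation, RT-PCR with 6-FAM primer extension and HpaI digestion, then capillary electrophoresis fluorescence detection.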

Structures are written as SMILES. Calls of active or inactive are those of the source. The calls were made as follows: active = hit-call score of the fitted dose curve at least 0.9, where 1 is the maximum; inactive = score below 0.9.

For orientation: AC50 means the concentration at which the activity in the assay is half-maximal.

Retinoic acid receptor alpha (Homo sapiens), sequence (P10276 whole entry, looked up): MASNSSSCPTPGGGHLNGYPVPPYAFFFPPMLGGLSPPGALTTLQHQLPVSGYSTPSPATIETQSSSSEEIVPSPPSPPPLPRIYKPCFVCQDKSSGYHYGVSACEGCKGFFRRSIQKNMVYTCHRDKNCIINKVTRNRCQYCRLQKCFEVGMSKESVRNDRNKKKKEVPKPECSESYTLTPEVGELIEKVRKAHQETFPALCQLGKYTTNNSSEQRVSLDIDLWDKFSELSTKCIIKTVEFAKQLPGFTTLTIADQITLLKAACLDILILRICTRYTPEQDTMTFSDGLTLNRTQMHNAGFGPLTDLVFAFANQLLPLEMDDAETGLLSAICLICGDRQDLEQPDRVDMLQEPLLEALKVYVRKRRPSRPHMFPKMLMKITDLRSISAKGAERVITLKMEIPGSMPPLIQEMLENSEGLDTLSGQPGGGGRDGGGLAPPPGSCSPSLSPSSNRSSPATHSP

As to `CCC[N+](CCC)(CCC)CCC`, the call in [1], in assay [2], in [3], in assay [4], in assay [5] and in assay [6] was inactive. Besides, the result in [7], in assay [8], in assay [9], in [10], in [11] and in assay [12] was inactive. Besides, the compound was classed as inactive in assay [13].

For the compound `Nc1nc(=S)[nH][nH]1`, the call in assay [1], in [2], in assay [3], in assay [4], in assay [5] and in [6] was inactive. Further, the outcome in assay [7], in assay [8], in [9], in [10], in assay [11] and in assay [12] was inactive. For the same compound, the outcome in assay [13] was inactive.

Regarding `CCOP(=S)(OCC)O/N=C(\C#N)c1ccccc1`, the compound was called inactive in assay [1], in assay [2], in assay [3], in assay [7], in assay [9] and in assay [10]. Besides, the outcome in assay [11], in assay [12] and in assay [13] was inactive. Besides, the half-maximal activity concentration (AC50) in assay [4] is 27.7 µM (active); in assay [5], 0.657 µM (active); in [6] it was 42.3 µM (active); in assay [8], 31.6 µM (active).

On to `CC1CC(=O)O1` (stereo not given), for which the result in [1], in [2], in assay [3], in assay [4], in assay [5] and in assay [6] was inactive. Further, the compound was classed as inactive in assay [7], in [8], in assay [9], in [10], in assay [11] and in assay [12]. Further, the result in assay [13] was inactive.

Consider `CCCCOP(=O)(CCCC)OCCCC`, for which the call in assay [1], in [2], in assay [3], in assay [4], in assay [5] and in [6] was inactive. Further, the compound was called inactive in assay [7], in assay [8], in [9], in assay [10], in assay [11] and in [12]. Also, in [13], the compound was classed as inactive.

In the case of `CCCCN(CCCCO)N=O`, the compound was called inactive in assay [1], in [2], in [3], in assay [4], in assay [5] and in assay [6]. Besides, the call in [7], in assay [8], in [9], in [10], in [11] and in [12] was inactive. The outcome in assay [13] was inactive.

With `O=[N+]([O-])c1ccc(Nc2ccccc2)cc1`, the outcome in [1], in assay [2], in [3], in assay [4], in assay [5] and in [6] was inactive. For the same compound, the outcome in assay [7], in [9], in assay [10], in assay [11], in assay [12] and in assay [13] was inactive. Besides, in assay [8], the AC50 is 163 µM (active).

With `C=CC(=O)NC(C)(C)CC(C)=O`, the compound was classed as inactive in assay [1], in assay [2], in assay [3], in assay [4], in assay [5] and in assay [6]. The call in [7], in [8], in assay [9], in assay [10], in assay [11] and in assay [12] was inactive. In addition, the result in assay [13] was inactive.

Regarding `C[C@H]1C(=O)O[C@@H]2CCN3CC=C(COC(=O)[C@](C)(O)[C@]1(C)O)[C@H]23`, the call in assay [1], in assay [2], in assay [3], in [4], in assay [5] and in assay [6] was inactive. Besides, the outcome in assay [7], in assay [8], in [9], in assay [10], in [11] and in assay [12] was inactive. Besides, the compound was called inactive in [13].

With `FC(F)OCC(F)(F)C(F)(F)F`, the compound was classed as inactive in assay [1], in [2], in assay [3], in assay [4], in assay [5] and in assay [6]. For the same compound, the outcome in assay [7], in [8], in assay [9], in assay [10], in [11] and in assay [12] was inactive. Moreover, the outcome in assay [13] was inactive.
